# The whole screen tested about 360,000 compounds, of which about 1,200 (0.33%) were called active. This excerpt belongs to a sample that is enriched for actives. A number with no mark means an inactive call.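 Rule for the calls: active = activation above the run's mean compound activation plus 3 SD (cut at about 16% in these data); inactive = the rest.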
# Biological target: Muscarinic acetylcholine receptor M1 (Homo sapiens) (UniProt P11229)
# Test: human M1 muscarinic receptor agonists, primary screen, Fluo-8 calcium fluorescence, CHO-K1 cells, HTS (AID 588814);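 note: peak over basal fluorescence ratio within a 140 s kinetic read after compound addition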
# Conditions: CHO-K1 hM1, Fluo-8 calcium fluorescence, agonist mode; at 3 µM; active compounds read high; 0% DMSO, 100% acetylcholine EC100
# Chain of Muscarinic acetylcholine receptor M1 (Homo sapiens) (P11229 whole entry, looked up): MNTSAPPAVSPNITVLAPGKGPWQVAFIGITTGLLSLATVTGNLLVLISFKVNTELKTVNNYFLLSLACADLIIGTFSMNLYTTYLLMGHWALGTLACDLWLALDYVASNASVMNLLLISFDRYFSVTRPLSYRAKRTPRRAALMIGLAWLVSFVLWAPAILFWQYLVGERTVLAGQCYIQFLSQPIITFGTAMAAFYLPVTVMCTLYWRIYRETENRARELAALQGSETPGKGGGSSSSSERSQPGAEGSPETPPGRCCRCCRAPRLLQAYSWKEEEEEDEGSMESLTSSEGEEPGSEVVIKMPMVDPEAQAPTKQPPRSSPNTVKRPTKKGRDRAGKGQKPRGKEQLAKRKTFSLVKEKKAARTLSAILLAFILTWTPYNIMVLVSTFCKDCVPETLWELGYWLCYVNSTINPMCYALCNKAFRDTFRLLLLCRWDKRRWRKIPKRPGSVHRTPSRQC
row,SMILES,activation
1,O=C(Cc1ccc(Cl)cc1)NC(=S)Nc1ccccc1O,52.4% (active)
2,O=C(c1ccc(CS(=O)(=O)c2ccccc2)o1)N1CCN(c2ccccc2)CC1,-1.41%
3,CCOC(=O)c1nnn2c3ccccc3c(=O)n(C)c12,-1.59%
4,O=C(N/N=C/c1ccsc1)c1cc(O)cc(O)c1,-1.35%
5,COc1ccc(OC)c(NC(=O)CN(Cc2ccc(Cl)cc2)S(C)(=O)=O)c1,-5.87%
6,O=C1C(=O)N(CC2COc3ccccc3O2)c2ccccc21 (configuration not stated),39.1% (active)
7,O=C(N=C1SC2CS(=O)(=O)CC2N1Cc1ccccc1)c1ccccc1 (configuration not stated),0.69%
8,O=S1(=O)C[C@@H](N2CCN(CCO)CC2)[C@H](COCc2ccccc2)N1,17.3% (active)
9,Cc1ccc(CN2C(=O)N/C(=C/c3cc(C)n(-c4ccccn4)c3C)C2=O)cc1,-1.17%
10,CCOCCCN1C(=O)C2C(C(=O)Nc3ccc(OCC)cc3)C3C=CC2(O3)C1C(=O)NC1CCCCC1 (configuration not stated),-6.34%
11,Cc1onc(-c2ccccc2)c1C(=O)N1CCN(S(=O)(=O)c2ccccc2C(F)(F)F)CC1,-3.88%
12,CCOc1ccc(NS(=O)(=O)c2ccc(C(=O)NC3CCN(Cc4ccccc4)CC3)cc2)cc1,-4.76%
13,O=C(Nc1ccc(Cl)cc1)N1CCc2[nH]c3ccccc3c2C1,21.6% (active)
14,O=C(NNC(=S)NCc1ccccc1)c1ccc(OC(F)F)cc1,-4.38%
15,O=C1COc2ccc(C(=O)CSc3ccc(Br)cc3)cc2N1,0.13%
16,O=C1C(=O)N(c2ccccc2)c2ccccc21,13.1%
17,Cn1nccc1NC(=O)CC(CC(=O)O)c1ccccc1 (configuration not stated),0.28%
18,NNC(=O)COc1ccc(C2SCCS2)cc1,-1.63%
19,CCc1nc2ccc(C(=O)Nc3cccc(OC)c3)cn2c1N(CCC(C)C)CCN(C)C,29.4% (active)

row,SMILES,activation
1,CCS(=O)(=O)n1nc(-c2ccccc2)nc1SCc1ccccc1,-2.07%
2,CC1(C)CCc2nc(SCc3ccccc3)c(C#N)cc2C1,-1.01%
3,COc1cccc(CNCCc2c[nH]c3ccccc23)c1OCc1ccccc1F,16.5% (active)
4,Cc1ccc(/C=C/C(=O)OCC(=O)NCc2ccc(Cl)cc2)o1,-3.98%
5,COc1ccc(N2C(=O)CCC(C(=O)Nc3ccccn3)C2c2ccc(OC)c(OC)c2)cc1 (configuration not stated),5.33%
6,CC(=O)OCCC(C)C,-3.12%
7,Cc1c2cnn(CC(=O)NCc3ccccn3)c(=O)c2c(C)n1Cc1ccc(Cl)cc1,26% (active)
8,Cc1ccc(O)c(NC(=S)NC(=O)COc2ccc(Br)cc2)c1,33.4% (active)
9,CCOC(=O)C1CCCN(C(=O)c2cccc3ccccc23)CC1 (configuration not stated),-0.09%
10,CN(CC(=O)NCCc1ccc(S(N)(=O)=O)cc1)CC(=O)Nc1ccc(Cl)cc1,-1.41%
11,COCCCNc1nc2c(-c3cccc(C)c3)nnn2c2ccc(Cl)cc12,-3.36%
12,CC1=NCCN1S(=O)(=O)c1ccc(Br)c(C)c1,-3.91%
13,CC1(C(=O)NS(=O)(=O)c2cccc(F)c2)CCN1C(=O)Cc1ccc(Cl)cc1Cl (configuration not stated),-1.39%
14,Cc1ccc(Cn2c(C)c3cnn(CC(=O)NCc4ccccn4)c(=O)c3c2C)cc1,8.5%
15,COCCNC(=O)C1CCCN(Cc2ccccc2Cl)CC1 (configuration not stated),-7.52%
16,CC(C)(C)NS(=O)(=O)NC(=O)C1=C(N2CCCC2)COC1=O,-5.28%
17,COc1cc(/C=C2/SC(=S)N(Cc3ccccc3)C2=O)cc(OC)c1O,24.3% (active)
18,CCOc1ccc(Cn2nnc(C(=O)NCc3ccccc3)c2N)cc1,41% (active)
19,CCc1ccc2oc(-c3ccc(N)cc3)nc2c1,6.55%

row,SMILES,activation
1,O=C1Nc2ccc([N+](=O)[O-])cc2C1=Nc1cccc(CO)c1,0.24%
2,CN1c2ccc(C=O)c3c(C=O)ccc(c23)N(C)C1(C)C,-7.9%
3,CCCNC(=O)CCn1nc(-c2ccccc2)c2ccccc2c1=O,-3.19%
4,CCN(CC)c1ccc(C2C3CCCCC3(O)CCN2CC(=O)Nc2ccccc2)cc1 (configuration not stated),-4.34%
5,O=C(OCC(=O)N1CCCCCC1)c1cccc(Cl)c1Cl,-4.74%
6,Cc1cc(O)ccc1-c1cc(C(=O)NCc2cc(C(F)(F)F)cc(C(F)(F)F)c2)[nH]n1,16.9% (active)
7,Nc1c(C(=O)Nc2ccc3c(c2)OCCO3)nnn1Cc1ccccc1,1.21%
8,Cc1ccc(Cn2c(C)c(C(=O)NCc3ccccc3C(F)(F)F)sc2=O)cc1,-6.02%
9,O=C(c1cnccn1)N1CCN(S(=O)(=O)c2cccc(Cl)c2)CC1,-0.88%
10,CSc1nc2nc(-c3cccc(C(F)(F)F)c3)ccn2n1,-3%
11,Cc1ccc(-n2nc3c(c2NC(=O)CCC2CCCCC2)CS(=O)C3)cc1 (configuration not stated),-1.89%
12,Cc1nc2ccccc2n1C(=O)N1CCOCC1,-1.92%
13,CC(C)(C)OC(=O)N/N=C/c1cn(-c2ccccc2)nc1-c1cccnc1,24% (active)
14,CCOC(=O)N1CCN(C(=O)c2nn(-c3ccc(C)cc3)c(=O)c3c2c2ccccc2n3C)CC1,-4.51%
15,O=c1o[nH]c(-c2ccccc2)c1N=Nc1c(F)cccc1Cl,-2.19%
16,O=C(CCNS(=O)(=O)c1ccc(Br)s1)NCc1ccccc1Cl,-1.35%
17,C[C@H]1CN([C@@H](C)CO)C(=O)c2cc(C3=CCCCC3)cnc2O[C@@H]1CN(C)C(=O)Cc1ccccc1,-6.56%
18,CCOC(=O)C1CCCN(CCSc2ccc(C)cc2)C1 (configuration not stated),-6.73%
19,COc1ccc(CNC(=O)CN(C(=O)c2csnn2)c2cnc3ccccc3c2)cc1,-11.5%
